RPL19A TOR yeast = RPL19A-GFP expression modulators in yeast, primary screen, cell-based, S. cerevisiae, multiplex flow cytometry, MLPCN; percent response vs DMSO, % at 10 µM; S. cerevisiae RPL19A-GFP strain, 3 h; active compounds read low; hit rate 0.3% among 330,000;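 active = percent response vs DMSO below 50%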;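 also: median channel GFP fluorescence of the barcoded RPL19A-GFP strain; lower means less RPL19A-GFP as with rapamycin TOR inhibition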
MEP2-GFP yeast = modulators of MEP2-GFP levels in yeast, primary screen, S. cerevisiae, multiplex flow cytometry, MLPCN library; GFP response vs DMSO, % at 10 µM; AID 2016, 2009; S. cerevisiae MEP2-GFP strain, 3 h; 100% = DMSO control level; hit rate 0.51% among 330,000;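 active = GFP response versus DMSO above a set limit, roughly screen mean plus 3 SD, cut at about 180% in these data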;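 also: median GFP fluorescence of the barcode-gated MEP2-GFP cells per well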
LAP4-GFP MLPCN = modulators of LAP4-GFP expression in yeast, primary screen, S. cerevisiae, multiplex flow cytometry, MLPCN library | AID 2023, 2009 | GFP response vs DMSO, % at 10 µM | hit rate 0.34% among 320,000 | 3 h; median GFP as percent of DMSO wells;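 active = GFP response vs DMSO above a set limit, about the screen mean plus 3 SD, cut at about 150% in these data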
CIT2 TOR yeast = modulators of CIT2-GFP expression in yeast, primary screen, S. cerevisiae, GFP fusion, multiplex flow cytometry, MLPCN library; S. cerevisiae CIT2-GFP strain, 3 h; 100 means same as DMSO wells; hit rate 0.065% among 320,000; GFP response vs DMSO, % at 10 µM;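 active = GFP response relative to DMSO above a set limit, near the screen mean plus 3 SD, cut at about 150% in these data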;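 also: ratio of well median GFP fluorescence to mean of DMSO wells on the plate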
GASC-1 inh = inhibitors of GASC-1 histone demethylase, primary screen, biochemical, fluorescence, DELFIA europium; hit rate 0.069% among 330,000; inhibition, % at 2.35 µM; AID 2099, 2009; Lysine-specific demethylase 4C (Homo sapiens), Q9H3R0; GST-JMJD2C(1-420) H3K9me3 demethylation;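 active = more than half of a compound's replicate wells show inhibition beyond 50%, single wells judged on their own value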;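 also: signal counts dimethyl H3K9 product captured on neutravidin plate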
Target sequence (Q9H3R0 1-420 limits assumed): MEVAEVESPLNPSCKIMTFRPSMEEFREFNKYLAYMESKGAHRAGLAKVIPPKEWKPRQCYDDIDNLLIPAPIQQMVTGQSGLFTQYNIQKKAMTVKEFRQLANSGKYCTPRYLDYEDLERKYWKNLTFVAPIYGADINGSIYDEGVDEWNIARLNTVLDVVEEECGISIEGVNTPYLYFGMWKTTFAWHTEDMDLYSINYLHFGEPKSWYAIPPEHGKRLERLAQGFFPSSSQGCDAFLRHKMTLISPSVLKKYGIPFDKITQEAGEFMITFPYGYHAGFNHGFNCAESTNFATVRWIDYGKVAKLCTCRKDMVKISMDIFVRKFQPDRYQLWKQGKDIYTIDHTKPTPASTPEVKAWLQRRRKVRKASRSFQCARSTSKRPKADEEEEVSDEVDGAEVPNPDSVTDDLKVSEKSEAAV
AGP1 TOR yeast = modulators of AGP1-GFP expression in yeast TOR pathway, primary screen, cell-based, multiplex flow cytometry, S. cerevisiae, MLPCN library; GFP response vs DMSO, % at 10 µM; hit rate 0.02% among 320,000; 3 h; GFP as percent of DMSO wells;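 active = GFP response relative to DMSO above a set limit, near screen average plus 3 SD, cut at about 150% in these data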;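 also: median GFP channel fluorescence of the gated AGP1 strain per well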
LAP4-GFP pick2 = LAP4-GFP expression modulators in yeast, confirmation, cell-based, second cherry pick, flow cytometry; shares compounds with LAP4-GFP MLPCN; S. cerevisiae LAP4-GFP strain, 3 h; GFP response vs DMSO, % at 10 µM; hit rate 20% among 590; AID 2621, 2010;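 active = GFP signal as percent of the solvent control above about 150%, meaning raised reporter expression, limit read from the data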
MEP2-GFP pick2 = modulators of MEP2-GFP levels in yeast, confirmation, S. cerevisiae, flow cytometry GFP, second cherry picks. hit rate 10% among 590. S. cerevisiae MEP2-GFP strain, 3 h. AID 2622, 2010. GFP response vs DMSO, % at 10 µM. shares compounds with LAP4-GFP MLPCN;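 active = GFP signal above 150% of the solvent control wells, that is a rise of more than half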;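 also: median channel GFP fluorescence of all gated yeast cells per well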
RPL19A GFP CP2 = RPL19A-GFP modulators in TOR pathway yeast, confirmation, cell-based, S. cerevisiae, flow cytometry, second cherry pick | S. cerevisiae RPL19A-GFP strain, 3 h; active compounds read low; 100% means same as DMSO wells | AID 2623, 2010 | GFP response vs DMSO, % at 10 µM | shares compounds with LAP4-GFP MLPCN | hit rate 3% among 590;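 active = under 65% GFP response relative to DMSO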;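 also: median GFP channel fluorescence per well over the all cells gate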
CIT2-GFP pick2 = modulators of CIT2-GFP expression in yeast, confirmation, flow cytometry, second cherry pick, single plex | shares compounds with LAP4-GFP MLPCN | S. cerevisiae CIT2-GFP strain, 3 h; DMSO control wells read 100% | GFP response vs DMSO, % at 10 µM | hit rate 8% among 590 | AID 2624, 2010;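 active = GFP response vs DMSO above about 150%, limit read from the data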;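 also: median green fluorescence per well over all gated yeast cells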
AGP1 GFP CP2 = AGP1-GFP expression modulators, hit retest, confirmation, cell-based, flow cytometry, S. cerevisiae, cherry pick set 2; shares compounds with LAP4-GFP MLPCN; percent response vs DMSO, % at 10 µM; S. cerevisiae AGP1-GFP strain, 3 h; 590 tested, under 10 active;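 active = over 150 percent of DMSO response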;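 also: median GFP channel fluorescence over all cells without mother daughter split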
Yeast autofluor = compound autofluorescence in yeast s288c, dose response, artefact control for yeast TOR pathway GFP screen, s288c strain | shares compounds with LAP4-GFP MLPCN | S. cerevisiae s288c, 520 nm autofluorescence, flow cytometry, 3 h; active compounds read high; zero means same as solvent-only cells | fluorescence change (kMESF span) at 33 µM | 610 tested, under 10 active;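 active = fluorescence span over the dose series, or activity score, above about 33, limit read from the data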
Large screens that a line does not name were inactive (follow-up assays come after a bar, where shown). A selection: hits, their analogues and other compounds. The true share with any hit is near 0.97%.

CN1/C(=C\C(=O)c2ccco2)C(C)(C)c2ccccc21	LAP4-GFP MLPCN 180.4 | LAP4-GFP pick2 inactive | MEP2-GFP pick2 inactive | RPL19A GFP CP2 inactive | CIT2-GFP pick2 inactive | AGP1 GFP CP2 inactive
CCc1cccc2sc(N3CCN(C(=O)c4ccc([N+](=O)[O-])o4)CC3)nc12	RPL19A TOR yeast 32 | Yeast autofluor inactive
COc1cc(/C=N/NC(=O)c2ccc(N(C)S(=O)(=O)c3ccccc3)cc2)cc(OC)c1OC	none
CCc1ccccc1NC(=O)NC1CCCCCCC1	none
Cc1nn2c(NCc3ccccn3)c3c(nc2c1-c1ccccc1)CCC3	LAP4-GFP MLPCN 152 | Yeast autofluor inactive
CC[n+]1c(/C=C2\Sc3ccccc3N2C)ccc2cccc(C)c21	none (no result: RPL19A TOR yeast, MEP2-GFP yeast, LAP4-GFP MLPCN, CIT2 TOR yeast, AGP1 TOR yeast)
CCCn1c(=O)[nH]c(=O)c2c1nc(-c1ccc(C#N)cc1)n2CCOC	none
CCOC(=O)c1nn(-c2ccc(OCC)cc2)c2nc(-c3cccc(OC)c3)c(C#N)c(=O)n12	none
O=c1oc(Cl)c(Cl)c2ccccc12	LAP4-GFP MLPCN 191 (no result: GASC-1 inh) | LAP4-GFP pick2 inactive | MEP2-GFP pick2 inactive | RPL19A GFP CP2 inactive | CIT2-GFP pick2 inactive | AGP1 GFP CP2 inactive
COc1ccc(S(=O)(=O)Nc2ccccc2N2CCOCC2)cc1OC	none (no result: GASC-1 inh)
Cc1ccc(NS(=O)(=O)c2c(C)[nH]c(C)c2C(=O)N2CCCC2)cc1Cl	none
Cc1cc(C)c(S(=O)(=O)N2CCC(C(=O)NCc3ccc(Cl)cc3Cl)CC2)c(C)c1	LAP4-GFP MLPCN 151 | LAP4-GFP pick2 152 | MEP2-GFP pick2 inactive | RPL19A GFP CP2 inactive | CIT2-GFP pick2 inactive | AGP1 GFP CP2 inactive | Yeast autofluor inactive
O=C(CCS(=O)(=O)c1ccc2c(c1)NC(=O)CS2)NCCc1ccc(Cl)cc1	none
CCOc1ccc(CCNC(=O)CSCC(=O)Nc2cccc(C)c2)cc1OCC	none
CSc1nnc(-c2cc3c(s2)-c2ccccc2CC3)o1	LAP4-GFP MLPCN 151.3 | LAP4-GFP pick2 inactive | MEP2-GFP pick2 inactive | RPL19A GFP CP2 inactive | CIT2-GFP pick2 inactive | AGP1 GFP CP2 inactive
COC(=O)Cc1csc(NC(=O)CSc2nncn2C)n1	LAP4-GFP MLPCN 169 | LAP4-GFP pick2 inactive | MEP2-GFP pick2 inactive | RPL19A GFP CP2 inactive | CIT2-GFP pick2 inactive | AGP1 GFP CP2 inactive
